Source: PubChem BioAssay (National Center for Advancing Translational Sciences (NCATS))
TRHR ag: TRH receptor (human) agonism; TRHR cells, calcium flux fluo-8, FDSS agonist mode; AID 493084; actives 0.18% (n = 360,000); activation, % at 2 µM; P34981; in the data active = activation above about 30%; also: 0% is about no effect
Target sequence (P34981 whole entry, looked up): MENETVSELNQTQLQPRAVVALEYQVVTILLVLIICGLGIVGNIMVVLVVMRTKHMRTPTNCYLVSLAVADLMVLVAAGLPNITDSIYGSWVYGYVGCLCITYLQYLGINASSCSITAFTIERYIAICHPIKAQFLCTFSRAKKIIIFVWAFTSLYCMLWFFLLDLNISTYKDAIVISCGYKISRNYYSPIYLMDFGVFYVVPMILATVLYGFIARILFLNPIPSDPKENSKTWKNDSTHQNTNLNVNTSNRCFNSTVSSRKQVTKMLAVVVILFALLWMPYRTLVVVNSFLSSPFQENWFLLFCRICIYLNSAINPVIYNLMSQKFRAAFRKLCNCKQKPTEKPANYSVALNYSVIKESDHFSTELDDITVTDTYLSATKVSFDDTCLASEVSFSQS
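Read-out: compound-evoked intracellular calcium rise in TRHR cells, fluo-8 dye, kinetic FDSS fluorescence at 1 s/cycle following a 10-cycle baseline. Cells cultured overnight before dye loading (30 min–1.5 h, RT).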
TRPML1 ag: activates the human TRPML1 channel; activation, % (no concentration beside the values); AID 624414; TRPML1-expressing cells, Ca2+ dye fluorescence, FDSS; actives 0.12% (n = 410,000); in the data active = activation above about 50%; also: 0% is about no effect
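Tetracycline-induced TRPML1-DL cells are seeded and incubated overnight before loading with a no-wash Ca2+ dye and quencher. Agonist activity is taken from the 110 s fluorescence read following compound pin-transfer on an FDSS, before EC80 54-4 challenge.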
TRPML1 blocker: inhibitors of human TRPML1 channel | Q9GZU1 | TRPML1-inducible cells, Ca2+ dye fluorescence, FDSS; hits give low values; inhibition of EC80 agonist-evoked calcium signal | activity change, negative = inhibition, % (concentration not given with the values) | actives 0.02% (n = 390,000) | AID 624415; in the data active = activity change below about -50%;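 also: stimulus is agonist 54-4 at its EC80 concentration; % is scaled to controls: 0 for no effect and ±100 for the full control effect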
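Tet-induced TRPML1-DL cells loaded with Ca8 no-wash calcium dye were read kinetically on FDSS. Compound addition was followed by EC80 agonist 54-4 (4 uM final); inhibition was read over 110 s.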
TRHR PAM: allosterically enhances the human TRH receptor | P34981 | TRHR cells, fluo-8 calcium fluorescence, EC20 TRH enhancement | enhancement, % at 2 µM | actives 0.66% (n = 360,000) | AID 493056; in the data active = enhancement above about 30%; also: 0% is about no effect
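TRHR-expressing cells loaded with fluo-8 calcium dye were read kinetically (ex 480/em 530) during compound addition, then stimulated with an EC20 of TRH (10 nM final). Enhancement of the Gq-mediated intracellular calcium response was scored.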
Numbers without * were called inactive; / = not tested or not shown. Hits are enriched below; roughly 0.81% of the tested compounds scored in any of these assays.

SMILES	TRHR ag	TRPML1 ag	TRPML1 blocker	TRHR PAM
O=C(C[n+]1cccc(Br)c1)c1ccc(F)cc1	/	-0.1	/	/
O=C(Cc1ccc(OCCC2CCCCC2)cc1)NO	/	-0.3	/	/
Cn1c(=O)c2cc(NC(=O)Cc3ccccc3F)ccc2n1-c1ccc(C(C)(C)C)cc1	/	63.3*	/	/
CCOc1ccccc1OCCn1nc2ccccc2n1	-0.4	0.2	10.5	-4.2
C=CCN1C(=O)c2cccc3c(N4CCCCC4)ccc(c23)C1=O	34.5*	55.2*	1.6	-1.2
COC(=O)c1cc(NC(=O)CSc2nnc(N)s2)ccc1Cl	0.4	-0.5	-5.0	34.0*
CC(C)CC(=O)N1CCN(C(=O)c2ccc(-c3ccccc3)cc2)CC1	0.2	-0.2	-6.4	31.0*
CCOC(=O)C1=C(C)NC(=O)CC1c1ccccc1 (stereo not given)	-1.4	-1.2	-0.1	39.9*
COc1cc(N(C)C)c(OC)cc1/C=C1\C=Cc2ccccc21	/	0.0	/	/
O=C(CN1c2ccccc2Sc2ccccc21)NNC(=O)Nc1ccc(Cl)c(Cl)c1	-0.5	0.7	12.3	-1.9
CCOC(=O)/C(=C\C=C1/Sc2ccccc2N1CC)C(C)=O	71.2*	88.8*	-7.1	13.4
CN(C)Cc1c(O)ccc2c(-c3ccccc3)cc(=O)oc12	-0.3	1.9	-16.9	0.4
CC(=O)c1ccc(NC(=O)c2ccccc2Sc2ncnc3sc(C)c(C)c23)cc1	-0.2	1.6	8.2	-0.5
CCCCC(=O)Nc1cccc(-c2nc3ncccc3o2)c1C	2.7	-1.5	-20.1	1.7
CC(C)OCCCNC(=O)Cc1ccc(NC(=O)N2CCCCc3ccccc32)cc1	0.4	-0.7	-12.5	35.5*
COc1ccccc1C(=O)Nc1c[nH]c(=O)[nH]c1=O	0.7	/	/	4.5
COc1ccccc1CNC(=O)c1cc(S(=O)(=O)N2CCCC2)cn1C	-0.1	-0.7	-12.3	2.5
COc1ccc(C2CC(c3ccccc3)=NN2C(=O)COC(=O)c2cccnc2Cl)cc1 (stereo not given)	-0.9	1.3	18.0	2.4
Cc1ccccc1Nc1nc(NCc2ccco2)c2ccccc2n1	0.4	0.4	22.8	24.8
COc1cc2nc(N3CCCCC3)nc(NC3CC3)c2cc1OC	/	-0.4	/	/
COc1cc2nc(N3CCN(C)CC3)nc(NC3CCN(Cc4ccccc4)CC3)c2cc1OC	/	-0.2	/	/
COc1ccc(OC)c(CN2CCCC(C(=O)N3CCCCC3)C2)c1 (stereo not given)	0.9	0.8	6.6	1.1
Cc1ccc(C)c(C2NC(=O)c3ccccc3N2)c1 (stereo not given)	-0.4	-0.4	-4.8	37.4*
CN(C)c1ccc(/C=C/c2ccnc3cc(Cl)ccc23)cc1	/	105.4*	/	/
Cc1cc(Cl)nc2nc(Cl)ccc12	/	-0.3	/	/
SMILES	TRHR ag	TRPML1 ag	TRPML1 blocker	TRHR PAM
Cc1cccc(C(=O)NC(=S)NNC(=O)c2ccccc2Cl)c1	35.2*	68.0*	17.6	-0.8
O=C(CNC(=O)C1CCCC1)OC(C(=O)Nc1cc(C(F)(F)F)ccc1Cl)c1ccccc1 (stereo not given)	-1.1	/	/	-0.1
COc1ccccc1CNC(=O)c1cc(S(=O)(=O)N2CCCC(C)C2)cn1C (stereo not given)	-0.8	-0.2	-2.5	38.2*
O=C1N/C(=C/c2ccc(N3CCCC3)cc2)C(=O)N1c1ccccc1	2.5	4.4	6.8	6.5
CC(C)(C)n1ncc2c(=O)n(Cc3ccc(C#N)c(F)c3)cnc21	/	0.5	8.2	/
CCN(CC)c1ccc2cc(-c3nc4ccccc4n3C)c(=O)oc2c1	144.0*	60.7*	13.6	30.7*
Cc1cccc(C(=O)NC(=S)Nc2ccccc2C(F)(F)F)c1	-0.3	1.3	32.0	31.6*
COc1ccc(NC(=O)CSc2nc(O)c(Cc3ccccc3)c(=O)[nH]2)cc1	-0.1	-0.3	12.6	31.7*
Cc1ccc(C(=O)NNC(=S)NC(=O)c2ccc(Cl)cc2)cc1	/	60.8*	-17.0	/
C(=C\c1ccnc2ccccc12)/c1cccnc1	/	-0.3	/	/
CSc1ncc(CN2CCN(CC=C(C)C)C(CCO)C2)cn1 (stereo not given)	0.8	-0.8	0.3	1.4
